Source: PubChem
Rab9 prom act: qHTS Assay for Rab9 Promoter Activators; Potency, µM (titrated, usually from 9.22 µM), for inactives: top-dose activation, negative = inhibition, most hits filed as activators; AID 485297, 2010; Huh7 Rab9 promoter-luciferase reporter, luminescence, 24 h; hit rate 2.8% among 320,000; also: % of control where 0% means no effect; nearly all actives have a fitted effect of over 60% in size
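Cell-based reporter: Huh7 stable for Rab9 promoter-driven luciferase, plated in reduced-serum medium with 10% FBS at 1500 cells/well, compound-treated 24 h at 37 °C, luminescence read after 10 min reagent.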
KinaseGlo FLuc: Counterscreen for Luciferase (Kinase-Glo TM) Inhibition. Kinase-Glo luciferase, ATP luminescence, 8 min. Potency, µM (series often up to 38.3 µM), inactives show at the highest dose activity change, negative = inhibition, most hits filed as inhibitors. hit rate 0.28% among 200,000. AID 1379, 2008; also: % is scaled to controls: 0 for no effect and ±100 for the full control effect; nearly all actives have a fitted effect of over 60% in size
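Kinase-Glo luciferase light output from ATP and luciferin was measured with 10 uM ATP, within the enzyme's linear range. Buffer: 50 mM imidazole pH 7.2, 50 mM KCl, 7 mM MgCl2, 0.01% Tween 20, 0.05% BSA; luminescence read after 8 min at ambient temperature.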
SMN2 splice enh: qHTS Assay for Enhancers of SMN2 Splice Variant Expression; HEK293 SMN2-luciferase splicing reporter, luminescence, 30-36 h; Potency, µM (doses to about 46.1 µM), for the others: top-dose activity change, positive = activation, hits mostly activators; hit rate 2.8% among 210,000; also: % of control where 0% means no effect; nearly all actives have a fitted effect of over 55% in size
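qHTS luciferase splicing reporter: luminescence rises when SMN2 exon 7 is included in transfected HEK293 cells. Compound exposure lasted 30-36 h at 37C, with 4.5 mM final sodium butyrate as control, followed by a ONE-Glo read.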
NPC1 promoter act: qHTS Assay for NPC1 Promoter Activators; hit rate 2.4% among 320,000; Huh7 NPC1 promoter luciferase reporter, 24 h; Potency, µM (doses to about 9.22 µM), without a hit: top-dose activation, usual class: activators; AID 485313, 2010; also: % of control where 0% means no effect; nearly all actives have a fitted effect of over 60% in size
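In 1536-well qHTS, Huh7 cells harboring an NPC1 promoter–luciferase construct received compound for 24 h; activation was quantified by luminescence following luciferase reagent addition.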
FLuc counter: qHTS profiling assay for firefly luciferase inhibitor/activator using purifed enzyme and Km concentrations of substrates (counterscreen for miR-21 project); Luciferin 4-monooxygenase (Photinus pyralis), P08659; purified FLuc, Km substrates, luminescence inhibition; Potency, µM (series often up to 57.5 µM), inactives show at the highest dose activity change, negative = inhibition, actives largely listed as inhibitors; hit rate 6.9% among 360,000;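 also: plate controls were vehicle for no effect and reference inhibitor for full effect; nearly all actives have a fitted effect of over 55% in size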
Target sequence (P08659 whole entry, looked up): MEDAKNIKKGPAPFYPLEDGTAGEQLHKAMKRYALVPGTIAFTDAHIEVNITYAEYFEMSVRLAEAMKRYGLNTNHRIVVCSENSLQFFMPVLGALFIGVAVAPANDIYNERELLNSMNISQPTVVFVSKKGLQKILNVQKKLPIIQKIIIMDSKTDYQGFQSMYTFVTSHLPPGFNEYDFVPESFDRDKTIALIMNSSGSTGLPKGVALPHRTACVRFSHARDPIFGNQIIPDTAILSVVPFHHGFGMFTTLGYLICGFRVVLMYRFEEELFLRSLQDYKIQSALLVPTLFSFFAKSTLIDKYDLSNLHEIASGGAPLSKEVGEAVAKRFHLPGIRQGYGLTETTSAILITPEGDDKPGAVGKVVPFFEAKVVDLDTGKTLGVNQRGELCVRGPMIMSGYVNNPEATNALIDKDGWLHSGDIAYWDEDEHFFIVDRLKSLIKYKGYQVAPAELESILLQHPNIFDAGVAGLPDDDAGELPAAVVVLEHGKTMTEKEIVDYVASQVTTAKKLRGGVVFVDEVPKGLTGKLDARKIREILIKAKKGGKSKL
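Purified P. pyralis luciferase, 10 nM final, with Km-level 10 uM D-luciferin and 10 uM ATP in 50 mM Tris acetate pH 7.5, 10 mM Mg acetate, 0.01% Tween-20, 0.05% BSA; 6-point qHTS titration about 60 µM downward; luminescence read.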
ELG1 genotox: qHTS screen for small molecules that induce genotoxicity in human embryonic kidney (HEK293T) cells expressing luciferase-tagged ELG1 | Potency, µM (series often up to 46 µM), for the others: at the highest dose activity change, positive = activation, hits mostly activators | HEK293T ELG1-luciferase reporter, luminescence, 16 h | hit rate 1.3% among 330,000; also: % of control where 0% means no effect; nearly all actives have a fitted effect of over 60% in size
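DMSO vehicle served as control against compound-treated ELG1-luciferase HEK293T cells; exposure lasted 16 hr at 37 °C and 5% CO2, followed by ONE-Glo luminescence detection after 30 min.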
The depositor's hits bear a star; ? = inconclusive; nt = no result shown; [ ] = dose if it differs, or a comment. Rows were chosen to be rich in hits. Some 7.4% of all compounds tested hit in one or more screens of this group. Calls follow the shape of the dose curve; as a rule, active = well fitted curve in the direction sought with a large enough effect; inconclusive = small, poorly fitted or top-dose-only effect, or another doubt; inactive = no such curve, though single readings can be large; an effect the other way counts as inactive or inconclusive. Potency is read from the fitted curve at half-maximal effect.

SMILES	Rab9 prom act	KinaseGlo FLuc	SMN2 splice enh	NPC1 promoter act	FLuc counter	ELG1 genotox
COc1cccc(N/C=C/C(=O)c2ccc(C)cc2)c1	0.5µM*	nt	nt	0.45µM*	0.24µM*	1.5µM*
CCN1C(=O)/C(=C2/C=Cc3cc(C)ccc3N2CC)N(C)C1=S	-1%	10µM*	-25%	0%	?	0%
Cc1ccc([N+](=O)[O-])cc1S(=O)(=O)Nc1cccc(-c2ccc(N3CCOCC3)nn2)c1	?	nt	nt	20%	3µM*	9.2µM*
O=C1CC(c2ccco2)Sc2nc3ccccc3n21 (stereo not drawn)	-3%	-6%	11%	-1%	12µM*	?
COc1ccc2c(c1)c1c(c(=O)n(-c3cccc(C)c3)c(=O)n1CC(=O)NCCC1=CCCCC1)n2C	nt	nt	9%	nt	-1%	nt
COc1cc(C2c3c(oc4ccccc4c3=O)C(=O)N2c2nccs2)ccc1O (stereo not drawn)	0%	nt	nt	-1%	-2%	3%
NC(=O)c1ccccc1NC(=O)Nc1cccc(Cl)c1Cl	-3%	0%	5%	0%	-12%	5%
COc1ccccc1-c1ccc(SCc2ccc(F)cc2)nn1	24%	-3%	11%	16%	24µM*	5%
COc1cc(/C=N/NC(=O)c2cc3c(ccc4ccccc43)o2)cc(OC)c1O	-4%	nt	nt	-2%	4.8µM*	0%
COC(=O)c1ccc(N2NC(=O)/C(=C/c3cc(OC)c(OC)c(OC)c3)C2=O)cc1	-1%[1.84 µM]	nt	nt	-1%	19µM*	12%
COc1ccc(OC)c(NC(=O)c2ccc3c(Cl)c4c(nc3c2)CCCC4)c1	nt	nt	12%	nt	-19%	nt
CCOC(=O)c1cnc2c(ccc3ccccc32)c1Nc1cccc(C(F)(F)F)c1	nt	nt	0%	nt	-7%	nt
COc1ccc2nc(SCC(=O)c3ccco3)[nH]c2c1	1.8µM*	-7%	?	2.2µM*	5.4µM*	?
COc1ccc(CNC(=O)CSc2nc3ccc(OC)cc3[nH]2)cc1	0%	nt	nt	-2%	4%	0%
C=C(CCC(=O)c1ccccc1)C(=O)c1ccccc1	-8%	-1%	-20%	-4%	17µM*	-16%
Cc1csc(=O)n1CCC(=O)OCC(=O)Nc1ccc(F)c(F)c1F	-4%	nt	nt	-1%	3%	4%
O=C(Cn1ncc2c(Cl)cccc21)NCc1cccc(F)c1	nt	nt	nt	nt	-2%	nt
CCN(CC)c1ccc(C(=O)NNC(=O)C2CSC3(C)CCC(=O)N23)cc1 (stereo not drawn)	0%	nt	nt	2%	-16%	-1%
COc1cccc(-c2nc3ccccc3s2)c1O	?	-12%	7.1µM*	?	0.34µM*	1.5µM*
C/C(=N/NC(=O)c1ccncc1)c1c[nH]c2ccccc12	2%	-2%	-5%	-2%	-7%	3%
COc1ccc2c(c1)CC/C(=C/c1ccncc1)C2=O	-14%	-10%	-58%	-2%	13µM*	0%
CC(=O)N(C)c1ccc(NC(=S)Nc2ccccc2)cc1	-2%	-4%	1%	8%	-3%	15%
O=C(c1cc(-c2ccc(Cl)cc2)nc2ccccc12)N1CCOCC1	6%	nt	nt	1%	19µM*	-13%
O=C(Nc1ccc2oc(-c3ccccc3)nc2c1)c1cccnc1	?	-1%	-9%	?	?	14%
Brc1c(-c2ccccc2)nc2n1Cc1ccccc1-2	4µM*	nt	nt	?	0.85µM*	18µM*
SMILES	Rab9 prom act	KinaseGlo FLuc	SMN2 splice enh	NPC1 promoter act	FLuc counter	ELG1 genotox
COc1cccc(N2CC(O)=C(c3nc4ccccc4s3)C2=N)c1	-1%	-3%	?	-5%	21µM*	?
CNc1ccc(/C=C/C(=O)c2ccc(C)cc2)cc1[N+](=O)[O-]	-1%	2%	1%	5%	?	?
Brc1cccc(-c2nnn3c2nc(NCc2ccc4c(c2)OCO4)c2ccccc23)c1	nt	nt	14µM*	nt	-8%	nt
CCN(CC)c1ccc(NC(=O)Nc2ccccc2)cc1	3.2µM*	nt	nt	0.89µM*	0.95µM*	10µM*
Cc1cccc(C)c1NC(=O)c1cnn(-c2ccccc2)c1C	-3%	nt	nt	0%	-16%	-5%
O=C(/C=C/c1ccc(Cl)cc1Cl)c1nc2ccccc2[nH]1	0%	-4%	-29%	0%	0.24µM*	2%
CCOC(=O)c1c(C)c(C(=O)Nc2ccc3c(c2)OCCO3)c(C)n1C	19%	0%	?	10%	?	8%
Cc1ccccc1NS(=O)(=O)c1nnc(NC(=O)c2ccccc2C)s1	-4%	nt	nt	-4%	?	-2%
Cc1ccc(N(Cc2ccccc2)C(=O)c2cccc(F)c2)cc1	-7%	nt	nt	-1%	13µM*	18%
COC(CNC(=O)c1cc(-c2ccncc2)nc2ccc(S(=O)(=O)N3CCOCC3)cc12)OC	1%	11%	0%	-6%	3%	-10%
COc1ccc(-c2cc3c(=O)n(CC(=O)NCc4cccnc4)ncn3n2)cc1	3.5µM*	nt	nt	1.6µM*	2.1µM*	?
COc1cccc(NC(=O)c2ccco2)c1	?	-13%	10µM*	?	?	15µM*
CCN(CC)c1ccc(N=Nc2ncn[nH]2)cc1	2.8µM*	-5%	13µM*	2.8µM*	12µM*	?
